# About 79,000 compounds went through this panel and 15% of them were active in at least one assay; those are over-represented in the sample as a whole. A number with no mark means an inactive call. Active and inactive are the calls of the source. Rule as the data show it: active = growth inhibition above about 70%; inactive = the rest.
# Legend:
# [1] = NCI Yeast Anticancer Drug Screen. Data for the rad50 strain (AID 155);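 also: 0% = growth of vehicle-only cultures of the same strain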; details: S. cerevisiae rad50 strain growth inhibition, hits give high values
# Procedure, shortened: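 Growth of the mutant yeast was measured after compound exposure and referenced to vehicle-treated cultures.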
# [2] = NCI Yeast Anticancer Drug Screen. Data for the mec2-1 strain (AID 157); details: S. cerevisiae mec2-1 strain, hits give high values
# Procedure, shortened: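 Compounds were applied to mec2-1 yeast cells. Their growth was then compared with that of vehicle-treated cultures to give growth inhibition.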
# [3] = NCI Yeast Anticancer Drug Screen. Data for the sgs1 mgt1 strain (AID 161);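 also: 0% = growth of cultures given vehicle only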; details: S. cerevisiae sgs1 mgt1 strain, hits give high values
# Procedure, shortened: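 Compounds are added to genetically altered yeast, and growth is compared with cultures given vehicle alone to give percent inhibition.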
# [4] = NCI Yeast Anticancer Drug Screen. Data for the cln2 rad14 strain (AID 165);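 also: 0% = growth equal to vehicle treated cultures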; details: S. cerevisiae cln2 rad14 strain, hits give high values
# Procedure, shortened: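 Strain: cln2 rad14 yeast, altered in cell cycle control and DNA damage repair. Read-out: growth inhibition vs vehicle.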
# [5] = NCI Yeast Anticancer Drug Screen. Data for the bub3 strain (AID 167); details: S. cerevisiae bub3 mutant strain, hits give high values
# Procedure, shortened: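 Whole-cell yeast assay. The mutant strain was incubated with compounds, and growth inhibition was determined by comparison with vehicle-treated cells.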
# [6] = NCI Yeast Anticancer Drug Screen. Data for the mlh1 rad18 strain (AID 175); details: S. cerevisiae mlh1 rad18 strain growth inhibition, hits give high values
# Procedure, shortened: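 A repair-deficient yeast strain is exposed to test compound, and growth is scored relative to vehicle-treated controls.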
# [7] = at 5.0 µM (retest, dose inferred, filed as 0.5)
# [8] = at 50.0 µM (retest, dose inferred, filed as 5.0)
Structure (SMILES),"growth inhibition [1, 7] [%]","growth inhibition [1, 8]",growth inhibition ([1]; at 50.0 µM),"growth inhibition [2, 7]","growth inhibition [2, 8]",growth inhibition ([2]; at 50.0 µM),"growth inhibition [3, 7] [%]","growth inhibition [3, 8]",growth inhibition ([3]; at 50.0 µM),"growth inhibition [4, 7]","growth inhibition [4, 8]",growth inhibition ([4]; at 50.0 µM),"growth inhibition [5, 7]","growth inhibition [5, 8]",growth inhibition ([5]; at 50.0 µM),"growth inhibition [6, 7]","growth inhibition [6, 8]",growth inhibition ([6]; at 50.0 µM)
CSC(=S)N/N=C\C(O)C(O)C(O)C(O)CO (configuration not stated),-2,9%,97.6% (active),-2%,0%,95.8% (active),-2,1%,95.2% (active),0%,0%,70.3% (active),-1%,-2%,96.3% (active),-2%,9%,97.8% (active)
O=C1COC(=O)/C1=C\C=C\c1ccccc1,5,55%,95.6% (active),8%,84% (active),91% (active),13,78% (active),99% (active),1%,94% (active),95.4% (active),-5%,43%,97.2% (active),2%,68%,99% (active)
Cc1ccc(O)c(C(c2ccc([N+](=O)[O-])cc2)c2cc(C)ccc2O)c1,68,95% (active),91.2% (active),90% (active),98% (active),92.9% (active),51,57%,39%,73% (active),53%,89.7% (active),93% (active),52%,90.9% (active),84% (active),96% (active),91.3% (active)
O=C1OC(c2cccc(Cl)c2)=N/C1=C\C=C/c1ccccc1,-3,-10%,14.1%,-27%,-15%,-7.9%,-8,1%,17.6%,19%,21%,11.8%,-1%,-10%,11.9%,-16%,-39%,3.9%
CCOC(=O)C(=NNc1ccccc1)C(=O)OCC,2,50%,42.4%,-3%,2%,33.2%,-4,16%,42.5%,-1%,4%,-14.6%,-1%,27%,46.9%,1%,25%,62.9%
Cc1ccnc(NCCN(C)C)c1,2,-1%,98.5% (active),1%,4%,98.2% (active),3,1%,97.5% (active),-6%,1%,98.3% (active),-1%,-2%,99.3% (active),-1%,-1%,98.7% (active)
O=C1c2ccccc2C(=O)c2cc(O)ccc21,34,91% (active),84.8% (active),-13%,77% (active),56.1%,2,82% (active),69%,11%,54%,64.4%,44%,84% (active),80.3% (active),15%,87% (active),85% (active)
C1CCN(c2nc(N3CCOCC3)c3[nH]c(N4CCCCC4)nc3n2)CC1,1,84% (active),35%,5%,90% (active),35.4%,2,86% (active),46.4%,8%,49%,60.1%,0%,71% (active),49.6%,-2%,68%,36.5%
C/C=C\c1cc2c(cc1CC#N)OCO2,8,42%,-21.3%,5%,14%,20.1%,13,51%,42.5%,12%,78% (active),5.6%,1%,-2%,8.25%,17%,39%,25.6%
